Measured values: the supplement of paper PMC10042075
“And” between values parts separate entries of the source, which are not always exact repeats. Equal entries are not always repeated. Structures can show the parent of a compound that is named as a salt.

test system: LASCPC-01; assay: cell viability relative to DMSO control (fraction); higher = less growth inhibition (more viable cells); conditions: 2 µM; 72 h
Procedure: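 High-throughput single-dose screen in the LASCPC-01 NEPC cell line in 384-well plates. Cells were treated with each compound at 2 µM for 72 h, and viability was read by CellTiter-Glo luminescence. Values are normalised to the DMSO control (compound/DMSO) from three replicates; only the 5-HT-related subset of the 7315-compound library is given.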

SMILES | cell viability
C=CCc1ccccc1OCC(O)CNC(C)C (stereo not given) [Alprenolol] | 1.03
CN(C)CCCN1c2ccccc2CCc2ccccc21 [Imipramine hydrochloride] | 1.13
Cn1cc(C(=O)OCC2CCN(CCNS(C)(=O)=O)CC2)c2ccccc21 | 0.959
CNS(=O)(=O)CCc1ccc2[nH]cc(C3CCN(C)CC3)c2c1 [Naratriptan] | 1.03
COc1ccccc1N1CCN(CCN2C(=O)CC3(CCCC3)CC2=O)CC1 [BMY 7378 dihydrochloride] | 1.07
CCOc1cc(N)c(Cl)cc1C(=O)NCC1CN(Cc2ccc(F)cc2)CCO1 (stereo not given) [Mosapride Citrate] | 0.912
COCCCN1CCC(NC(=O)c2cc(Cl)c(N)c3c2OCC3)CC1 [Prucalopride] | 0.922
O=S(=O)(c1ccccc1)c1cnc2c(N3CCNCC3)cccc2c1 | 0.879
CN(C)[C@@H]1CCc2[nH]c3ccc(NC(=O)c4ccc(F)cc4)cc3c2C1 | 0.693
CNCCC(Oc1ccc(C(F)(F)F)cc1)c1ccccc1 (stereo not given) [Fluoxetine HCl] | 1.02
CC1CCN(CC[C@H]2CCCN2S(=O)(=O)c2cccc(O)c2)CC1 | 0.707 and 0.855
CN(C)CCC=C1c2ccccc2CCc2ccccc21 [Amitriptyline HCl] | 1.15
COC(=O)[C@H]1[C@H]2C[C@@H]3c4[nH]c5cc(OC)ccc5c4CCN3C[C@H]2C[C@@H](OC(=O)c2cc(OC)c(OC)c(OC)c2)[C@@H]1OC [Reserpine] | 0.918
O=C1[C@@H]2[C@H]3CC[C@H](C3)[C@@H]2C(=O)N1CCCCN1CCN(c2ncccn2)CC1 [Tandospirone citrate] | 0.477
CN1CCc2c(c3ccccc3n2Cc2ccccc2)C1 [Mebhydrolin napadisylate] | 1.03
N[C@@H](Cc1c[nH]c2ccccc12)C(=O)O [L-Tryptophan] | 0.904
N#Cc1ccc2[nH]cc(CCCCN3CCN(c4ccc5oc(C(N)=O)cc5c4)CC3)c2c1 [Vilazodone HCl] | 0.916
Cc1nccn1CC1CCc2c(c3ccccc3n2C)C1=O (stereo not given) [Ondansetron HCl] | 1.03
CCCCCNC(=N)N/N=C/c1c[nH]c2ccc(OC)cc12 [Tegaserod maleate] | 0.531
CNS(=O)(=O)CCc1ccc2[nH]cc(C3CCN(C)CC3)c2c1 [Naratriptan hydrochloride] | 1.02

SMILES | cell viability
CN(C)C(=O)N[C@H]1CC[C@H](CCN2CCN(c3cccc(Cl)c3Cl)CC2)CC1 [Cariprazine] | 0.892
CN1CCN(C2=Nc3cc(Cl)ccc3Nc3ccccc32)CC1 [Clozapine] | 1.24
O=C1CC2(CCCC2)CC(=O)N1CCCCN1CCN(c2ncccn2)CC1 [Buspirone hydrochloride] | 1.08
O=C1CC2(CCCC2)CC(=O)N1CCCCN1CCN(c2ncccn2)CC1 [Buspirone HCl] | 1.02
COc1ccc(NC(=O)c2ccc(-c3ccc(-c4noc(C)n4)cc3C)cc2)cc1N1CCN(C)CC1 | 0.512
CN1[C@@H]2CC[C@H]1C[C@@H](OC(=O)c1c[nH]c3ccccc13)C2 [Tropisetron] | 1.01
O=C(OC1C[C@@H]2CC3C[C@H](C1)N2CC3=O)c1c[nH]c2ccccc12 (stereo not given in full) [Dalasetron Mesylate Hydrate] | 0.985
CN[C@H]1CC[C@@H](c2ccc(Cl)c(Cl)c2)c2ccccc21 [Sertraline hydrochloride] | 0.958
O=C(CCCCCN1CCN(c2ccccc2-c2ccccc2)CC1)NC1CCCc2ccccc21 (stereo not given) [LP 12 hydrochloride hydrate] | 0.972
CCCCN1CCC(CNC(=O)c2c3n(c4ccccc24)CCCO3)CC1 [Piboserod] | 1.21
O=C1c2cccc3c2[C@H](CCC3)CN1[C@@H]1CN2CCC1CC2 [Palonosetron hydrochloride] | 0.935
CCN(CC)CCOC(=O)C(Cc1cccc2ccccc12)CC1CCCO1 (stereo not given) [Nafronyl oxalate] | 1.07
N[C@@H](Cc1c[nH]c2ccc(O)cc12)C(=O)O [5-Hydroxy-L-tryptophan] | 1.04
Nc1ccc2c(C(F)(F)F)cc(=O)oc2c1 [7-Amino-4-(trifluoromethyl)coumarin] | 0.894
CC(=O)c1ccc2c(c1)N(CCCN1CCC(CCO)CC1)c1ccccc1S2 [Piperacetazine] | 0.764
CNCC[C@@H](Oc1ccccc1C)c1ccccc1 [Atomoxetine HCl] | 1.02
CCN1CCN(c2cc(-c3ccc(F)cc3)c3c(n2)CCCCCC3)CC1 [Blonanserin] | 0.776
CNc1cc(NS(=O)(=O)c2ccc(N)cc2)nc(NC)n1 [Ro 04-6790 dihydrochloride] | 1.03
O=C1[C@H]2CCCC[C@H]2C(=O)N1CCCCN1CCN(c2nsc3ccccc23)CC1 [Perospirone] | 0.997
OC(CN1CCN(c2cccc(Cl)c2)CC1)C(c1ccccc1)c1ccccc1 (stereo not given) | 0.778
